From PubChem BioAssay (NCATS)
Calls of active or inactive are those of the source. Calls come from the whole dose curve; as a rule, active = well fitted inhibition curve with a large enough effect; inconclusive = small, poorly fitted or top-dose-only effect; inactive = no such curve, though single readings can be large or run the other way.

The compounds below were run against Pyruvate kinase (Leishmania mexicana) (UniProt Q27686) (assay: qHTS Validation Assay for Inhibitors of Leishmania Mexicana Pyruvate Kinase (AID 945;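 note: 0% = DMSO only neutral control wells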)). Conditions: purified L. mexicana pyruvate kinase, enzyme activity, E451W mutant enzyme; series mostly up to 57.5 µM; activity change, negative = inhibition: at the top concentration.
Chain of Pyruvate kinase (Leishmania mexicana) (Q27686 2-499 E452W): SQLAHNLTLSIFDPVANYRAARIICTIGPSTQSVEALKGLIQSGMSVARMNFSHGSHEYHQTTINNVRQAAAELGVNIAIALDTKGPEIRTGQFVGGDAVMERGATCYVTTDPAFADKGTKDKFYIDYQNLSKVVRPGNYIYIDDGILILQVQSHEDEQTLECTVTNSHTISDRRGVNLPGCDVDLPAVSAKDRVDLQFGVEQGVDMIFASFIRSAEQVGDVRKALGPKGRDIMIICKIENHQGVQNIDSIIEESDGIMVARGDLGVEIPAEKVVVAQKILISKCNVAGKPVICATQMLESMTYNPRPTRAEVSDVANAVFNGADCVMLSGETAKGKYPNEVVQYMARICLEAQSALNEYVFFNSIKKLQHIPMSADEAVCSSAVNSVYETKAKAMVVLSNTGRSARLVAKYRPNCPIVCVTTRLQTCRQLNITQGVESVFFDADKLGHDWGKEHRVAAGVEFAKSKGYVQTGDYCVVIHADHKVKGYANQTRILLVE
Excerpt: NIH Molecular Libraries Screening Centers Network [MLSCN]
NIH Chemical Genomics Center [NCGC]
PI names: Malcom Walkinshaw, Hugh Morgan and Linda Gilmore
University of Edinburgh, Edinburgh, UK
Species of Leishmania are responsible for a wide spectrum of diseases throughout the tropics and subtropics, ranging from self-healing ulcers to highly disfiguring lesions and serious, often lethal visceral diseases, such as kala-azar. In Leishmania spp. it has been shown that both sugar uptake and gluconeogenesis are necessary to synthesize sufficient hexose-phosphate required for the production of glycoconjugates and the intracellular polysaccharide mannan which are essential for both replication and virulence of the parasites. Therefore, most of the enzymes participating in glycolysis and gluconeogenesis are expected to be essential (Naderer et al., 2006). The assay described here targets pyruvate kinase from Leishmania mexicania (LmPYK) that was obtained as a highly purified preparation from the University of Edinburgh (E451W mutant was provided). A 1536 well assay protocol was set up and validated by screening the LOPAC library in triplicate as an eight point concentration-titration series using the qHTS platform developed at the NCGC.
NCGC Assay Protocol Summary:
Three uL of substrate mix (final concentrations, 50 mM imidazole pH 7.2, 50 mM KCl, 7 mM MgCl2, 0.5 mM PEP, 0.1 mM ADP, 0.01% Tween 20, 0.05% BSA) was dispensed into white solid medium binding Greiner 1536 well plates. 23 nL of compound were delivered by a pin tool and 1 uL of enzyme mix (final concentration, 0.2 nM LmPYK, 50 mM imidazole pH 7.2, 0.05% BSA) was added. Plates were covered with stainless steel gasket-lined lids and incubated at room temperature for 1 hour. Two uL of detection and kinase stop mix (PKLight, Lonza) was added, and luminescence read by a ViewLux (Perkin Elmer) at 2 second exposure/plate using 2x binning. Controls on each plate were as follows: column 1, sixteen-point titration (1:2 dilutions) in duplicate the LmPK activator LOPAC-C8145 beginning at 57 uM final concentration; column 2, sixteen-point titration (1:2 dilutions) in duplicate activator LOPAC-S4063 beginning at 57 uM final concentration; column 3, column 4 DMSO only. Data were normalized to the neutral control (column 3).

Activity change, negative = inhibition, inactive:
Nc1ncnc2c1ncn2[C@@H]1O[C@@H](C(=O)NC2CC2)[C@H](O)[C@@H]1O 9.29%, CN(C)C(=O)/N=N\C(=O)N(C)C -16.1%, Nc1nc(SCc2ccc([N+](=O)[O-])cc2)c2ncn([C@@H]3O[C@@H](CO)[C@@H](O)[C@H]3O)c2n1 -6.98%, NC(=S)NCCC[C@@H](N)C(=O)O 7.84%, CSc1nc(N)c2ncn([C@@H]3O[C@@H](COP(=O)(O)OP(=O)(O)O)[C@@H](O)[C@H]3O)c2n1 -20.9%, OC[C@@H]1O[C@@H](n2cnc3c(NC4CCCCC4)ncnc32)[C@@H](O)[C@H]1O -7.35%, C[C@@]12C=CC(=O)C=C1CC[C@@H]1C2=CC[C@]2(C)[C@@H]1CC[C@H]2C(=O)CN1CCN(c2cc(N3CCCC3)nc(N3CCCC3)n2)CC1 -2.54%, CC[C@@H]1CN2CCc3cc(OC)c(OC)cc3[C@H]2C[C@@H]1C[C@@H]1NCCc2cc(OC)c(OC)cc21 7.12%, OC[C@@H]1O[C@@H](n2cnc3c(N[C@@H]4C[C@@H]5CC[C@H]4C5)ncnc32)[C@@H](O)[C@H]1O 5.29%, O[C@H](CN1CCN(c2cccc(Cl)c2)CC1)C(c1ccccc1)c1ccccc1 -2.34%, CN[C@@H](CC(C)C)C(=O)N[C@@H]1C(=O)N[C@H](CC(N)=O)C(=O)N[C@H]2C(=O)N[C@H]3C(=O)N[C@H](C(=O)N[C@H](C(=O)O)c4cc(O)cc(O)c4-c4cc3ccc4O)[C@H](O)c3ccc(c(Cl)c3)Oc3cc2cc(c3O[C@@H]2O[C@@H](CO)[C@@H](O)[C@@H](O)[C@H]2O[C@H]2C[C@](C)(N)[C@H](O)[C@H](C)O2)Oc2ccc(cc2Cl)[C@@H]1O -4.57%, C=C/C(C)=C/[C@]1(C)SC(=O)C(C)=C1O 4.62%, O=C(O)CC[C@@H](NC(=O)c1ccccc1C(=O)O)C(=O)O 5.6%, O=C(O)CCCC[C@H]1CCSS1 -7.78%, CCCCC[C@H](CC(=O)NO)C(=O)N[C@@H](C(=O)N1CCC[C@H]1CO)C(C)C 164%, C[C@@H]1O[C@@H](n2cc(F)c(=O)[nH]c2=O)[C@H](O)[C@@H]1O 5.02%, Oc1ccc([C@@H]2CNCc3sccc32)cc1O -6.49%, Nc1nc(Cl)nc2c1ncn2[C@@H]1O[C@@H](CO)[C@@H](O)[C@H]1O 6.18%, Nc1c2c(nc3ccccc13)CCC[C@H]2O -9.06%, [N-]=[N+]=Nc1ccc(C(=O)CSC[C@@H](NC(=O)CC[C@@H](N)C(=O)O)C(=O)NCC(=O)O)cc1 4.81%, CNC(=O)[C@@H]1O[C@@H](n2cnc3c(NCc4ccc(N)cc4)ncnc32)[C@@H](O)[C@H]1O 5.48%, CSc1nc(N)c2ncn([C@@H]3O[C@@H](COP(=O)(O)OP(=O)(O)OP(=O)(O)O)[C@@H](O)[C@H]3O)c2n1 -12.7%, O=C1O/C(=C\Br)CC[C@@H]1c1cccc2ccccc12 13.2%, COc1cc([C@H](O)C(=O)O)ccc1O 7.82%, Nc1nc(Nc2ccccc2)nc2c1ncn2[C@@H]1O[C@@H](CO)[C@H](O)[C@@H]1O -4.23%, OC[C@@H]1NC[C@@H](O)[C@@H](O)[C@H]1O 11.3%, NC(N)=N[C@H](CCC(=O)O)C(=O)O 3.35%, Nc1nc(Cl)nc2c1ncn2[C@@H]1O[C@@H](COP(=O)(O)OP(=O)(O)OP(=O)(O)O)[C@@H](O)[C@H]1O -11%, C[C@H](O)[C@H](O)[C@@H]1CNc2nc(N)[nH]c(=O)c2N1 -7.57%, NC(=O)C1=CN([C@@H]2O[C@@H](COP(=O)(O)OP(=O)(O)OC[C@@H]3O[C@H](n4cnc5c(N)ncnc54)[C@@H](OP(=O)(O)O)[C@@H]3O)[C@H](O)[C@@H]2O)C=CC1 7.44%, C[C@@H](C(=O)O)c1ccc(C[C@@H]2CCCC2=O)cc1 -9%, COc1ccc2c(c1)CCC1C2CC[C@]2(C)[C@H](NCCCCCCN3C(=O)C=CC3=O)CC[C@@H]12 (stereo not given in full) 3.28%, OC[C@@H]1NC[C@@H](O)[C@H]1O 8.14%, O=[N+]([O-])c1ccc(CSc2ncnc3c2ncn3[C@@H]2O[C@@H](CO)[C@@H](O)[C@H]2O)cc1 -18.4%, CN[C@]1(C)[C@@H]2CC[C@@H](C2)C1(C)C -13.3%, COC(=O)[C@H](N)Cc1ccc(Cl)cc1 -2.35%, C#C[C@H](N)CCC(=O)O 5.27%

outcome, inactive:
COC(=O)[C@H]1[C@H]2C[C@H]3c4[nH]c5ccccc5c4CCN3C[C@@H]2CC[C@@H]1O, CCCC[S@@](=N)(=O)CC[C@@H](N)C(=O)O, CC(C)(C)[C@@]1(O)CCN2C[C@@H]3c4ccccc4CCc4cccc(c43)[C@@H]2C1
